Screening results: PubChem, several laboratories
RmlC RmlD mix: RmlC/RmlD inhibition, mixture screen; RmlC/RmlD coupled enzyme inhibition, 384-well mixture HTS; inhibition, % at 5.5 µM; 110,000 compounds, 0.39% hits; in the data active = inhibition above about 30%, passing the limit was not always enough; inconclusive = no clear call, values can overlap the other calls
HIV RNase H inh-1: inhibitors of HIV-1 reverse transcriptase RNase H. P04585. RT-RNase H RNA/DNA duplex cleavage, fluorescence. inhibition, % at 10 µM. 65,000 compounds, 1.9% hits. AID 565; in the data active = inhibition above about 50%
HIV RNase H inh-2: confirmation of HIV-1 reverse transcriptase RNase H inhibitors. AID 651. inhibition, % at 10 µM. 1,000 compounds, 39% hits. Recombinant RT RNase H, fluorescent RNA/DNA duplex cleavage. shares compounds with HIV RNase H inh-1; in the data active = inhibition above about 48%; inconclusive = no clear call, values can overlap the other calls
Numbers without * were called inactive; ? = inconclusive; . = no result given. This excerpt belongs to a sample that is enriched for hits.

SMILES	RmlC RmlD mix	HIV RNase H inh-1	HIV RNase H inh-2
COc1ccc(N2CSC3=C(C#N)C(c4cc(OC)c(OC)cc4OC)CC(=O)N3C2)c(OC)c1 (centres undefined)	7	86*	73*
Cn1c(=O)[nH]c(=O)c2c1nc(N1CCCCC1)n2CCSc1ncccn1	.	-8	.
C=CCn1c(=O)c(C(=O)Nc2nnc(C)s2)c(O)c2ccccc21	.	83*	98*
O=C(c1coc(=O)c(Br)c1)N1CCOCC1	15	61*	48
CC1Oc2ccccc2N(Cc2ccccc2F)C1=O (centres undefined)	-25	90*	12
C=CCNC(=O)CC(C)C(CCCCC)C(=O)O (centres undefined)	-3	-10	.
CC(=O)n1cc([C@H]2C=C(C(=O)N3CCN(Cc4ccc5c(c4)OCO5)CC3)O[C@@H](OCCCCO)C2)c2ccccc21	9	.	.
O=c1/c(=C/c2cccc3ccccc23)sc2ncnn12	-4	96*	0
Brc1ccccc1-c1nnc2sc(-c3ccc4c(c3)OCCO4)nn12	3	-86	.
Cc1oc(C)c2c(=O)ccc3c(c12)OC(N)=C(C#N)C3c1ccccc1 (centres undefined)	-9	-5	.
O=c1[nH]cnc2cc(-c3ccccc3)sc12	1	-4	.
CCc1c(C)sc(NC(=O)c2cc(C)on2)c1C#N	-13	-3	.
Cc1cc2nc(-c3ccc(SCC(=O)N4CCOCC4)nc3)[nH]c2cc1C	11	7	.
COC(=O)c1c(-c2cccnc2)csc1NC(=O)c1cc(C)on1	-8	86*	?
O=C(CSC1=NS(=O)(=O)c2ccccc21)Nc1ccccc1	0	55*	7
CCN1CCN(c2ncnc3c2cnn3-c2ccc(Cl)cc2)CC1	10	-7	.
O=C(NC(=O)c1ccc(Cl)cc1)Nc1cc(N2CCCCC2)ncn1	.	75*	99*
Cc1sc2nc(SCC(=O)NCc3ccco3)n(-c3ccccc3)c(=O)c2c1C	-9	27	.
CCOc1ccccc1Oc1c(C)oc2c(CN3CCN(C)CC3)c(O)ccc2c1=O	19	1	.
CCOC(=O)N1CCC(NC(=O)c2ccc3c(c2)N(Cc2ccc(C)cc2)CCS3)CC1	-46	.	.
COc1ccc(NC(=O)c2cc(C)on2)cc1OC	-9	1	.
CCOc1ccccc1CNC(=O)C1CCN(C(=O)c2sccc2-n2cccc2)CC1	-4	-3	.
Cc1ccccc1Cn1c(=O)n(Cc2ccco2)c(=O)c2ccccc21	-5	10	.
CC(=O)N(Cc1cc(=O)[nH]c2ccccc12)c1cccc(C)c1	7	82*	67*
Cc1ccc(-c2nc3cc(N)ccc3o2)cc1	.	-10	.
SMILES	RmlC RmlD mix	HIV RNase H inh-1	HIV RNase H inh-2
CCCc1cc(=O)[nH]c(/N=C(/NC(=O)c2ccccc2)Nc2ccc3c(c2)OCCO3)n1	9	61*	48
CCCc1[nH][nH]c(=O)c1C(c1ccccc1)C(C#N)C#N (centres undefined)	7	-71	.
Cc1ccc(C)c(Cn2c(=O)n(CCC(=O)NCc3ccco3)c(=O)c3ccccc32)c1	.	75*	48
c1csc(-c2nn3c(C4COc5ccccc5O4)nnc3s2)c1 (centres undefined)	10	91*	62*
CCn1c(=NC(=O)CN2C(=O)CCC2=O)sc2c(OC)ccc(OC)c21	-9	-12	.
CCCNc1cc(C)c(C#N)c2nc3ccccc3n12	55	.	.
CCCC[n+]1cc(/N=C(\[O-])OC)on1	-4	84*	8
CCOC(=O)C(C(C)=O)c1c(Br)c(O)c(O)c2c(C(=O)c3ccc(C)cc3)coc12 (centres undefined)	6	95*	63*
CCN(CC)S(=O)(=O)c1cccc(C(=O)NC(C(=O)Nc2nnc(C)s2)C(C)C)c1 (centres undefined)	-18	.	.
O=C(Nc1nc(N2C(=O)c3ccccc3C2=O)n(-c2ccccc2)n1)c1ccc(Cl)cc1	-17	.	.
Cc1nc2cc(C(=O)O)ccc2s1	5	4	.
O=c1[nH]c(=O)n(Cc2ccco2)c2c1C(C(F)(F)F)(C(F)(F)F)N=C(Cc1ccccc1)N2	9	.	.
CC(C)(O)C#Cc1ccc(C(=O)NCc2ccccc2)s1	-9	.	.
O=C(NCc1ccccc1)c1cnc2n(c1=O)CCS2	4	0	.
COc1ccc(CCNC(=O)Cn2nnc(-c3ccccc3F)n2)cc1OC	-6	.	.
Fc1ccc(-c2nn3c(C4COc5ccccc5O4)nnc3s2)cc1 (centres undefined)	.	2	.
Cc1nc(NC(=O)/C=C/c2ccccc2)sc1C(=O)Nc1ccc(Cl)cc1	-15	.	.
Cc1cc(C)c2c(=O)n(CC(=O)N3CCC(N4CCCCC4)CC3)sc2n1	8	83*	58*
O=C(O)C1CSCN1S(=O)(=O)c1cccc2nsnc12 (centres undefined)	4	62*	-3
O=C(O)c1cc(S(=O)(=O)Nc2ccc3oc(=O)sc3c2)ccc1O	5	82*	64*
Oc1ccccc1NCC(O)Cn1ccc2ccccc21 (centres undefined)	-14	78*	29
Cc1ccccc1NC(=O)c1nc[nH]c1C(=O)NCc1ccccc1	-40	-20	.
Cc1ccc(N2CCn3c2nc2c3c(=O)n(CCc3ccccc3)c(=O)n2C)cc1	.	64*	46
CCOC(=O)c1cc(-c2nnc(-c3ccc(Cl)cc3)o2)c(C)nc1C	-6	10	.
c1ccc2c(c1)OCC(c1nnc3sc(-c4ccc5c(c4)OCO5)nn13)O2 (centres undefined)	11	85*	69*
SMILES	RmlC RmlD mix	HIV RNase H inh-1	HIV RNase H inh-2
COc1ccc(C(=O)Nc2ccc(Cl)cc2C(=O)NCc2ccco2)cc1	3	.	.
COc1ccc(-n2nc3cc(C)c(NC(=O)CC(C)C)cc3n2)cc1	-9	65*	61*
CCOC(=O)c1sc(N(C)C)nc1-c1ccccc1	9	.	.
O=C(O)C(O)c1ccco1 (centres undefined)	.	57*	48
CCCc1cc(=O)oc2cc(C)c(CN3CCCC3)c(O)c12	.	27	.
Cc1[nH]n(-c2ccccc2)c(=O)c1C1(C(F)(F)F)C(=O)N(c2ccc(F)cc2)C2=C1C(=O)CC(C)(C)C2 (centres undefined)	3	.	.
O=C1C2ON(c3ccccc3)C(c3cccnc3)C2C(=O)N1c1ccccc1 (centres undefined)	6	3	.
COc1ccc2cc(C(=O)NCc3ccco3)c(=O)oc2c1	14	-17	.
CCN(CC)Cc1c(O)ccc2c(-c3ccccc3)cc(=O)oc12	-8	-6	.
Cc1cc(C)nc(SCc2nc(N)nc(-c3ccccc3O)n2)n1	3	-32	.
N#CC1=C(N)SC(N)=C(C#N)C1c1ccnc2ccccc12	-9	65*	60*
COc1ccc(CONS(=O)(=O)c2ccc(NC(C)=O)cc2)cc1Cl	8	.	.
CCCC(C(=O)NCc1ccco1)N(C(=O)CNS(=O)(=O)c1ccccc1)c1ccccc1OC (centres undefined)	3	6	.
C=CCOC(=O)C1=C(C)NC(SCC(=O)Nc2ccc(C)c(Cl)c2)=C(C#N)C1c1ccco1 (centres undefined)	17	94*	85*
CCN(CC)c1ccc(/C=N/N2CCOCC2)cc1	0	.	.
CCn1c(Cc2ccccc2)nnc1SCC(=O)Nc1nc(C)c(C)s1	-13	64*	12
CCc1cc(=O)oc2cc(C)c(CN3CCCCC3)c(O)c12	10	3	.
CN(C)c1nc(OCCNC(=O)COc2ccccc2Cl)nc(N(C)C)n1	-6	.	.
